From PubChem BioAssay (NCI)
Compounds without any hit were thinned out: in the full panel of roughly 83,000, 20% have a hit.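 Step 1: grow cells in 96-well plates. Step 2: add test compound at a single concentration. Step 3: incubate 48 h. Step 4: record percent growth.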 The source made the active and inactive calls. How the source made its calls: active means growth percent below 10; inactive means the rest.

Tests used:
Assay in all cases: NCI-60 one-dose screen, 48 h (100 = growth as untreated, 0 = no growth, -100 = all killed)
Conditions in all cases: 10 µM unless noted
[1] = test system: NCI-H23 lung
[2] = test system: NCI-H226 lung
[3] = test system: NCI-H322M lung
[4] = test system: HOP-62 NSCLC
[5] = test system: NCI-H460 lung
[6] = test system: HOP-92 NSCLC
[7] = test system: NCI-H522 lung
[8] = test system: A549/ATCC NSCLC
[9] = test system: 786-0 renal
[10] = test system: COLO 205 colon

Measured: growth

CC/C(Cc1ccccc1)=C(\c1ccc(OCCN2CCCC2)cc1)c1ccc(OC(C)=O)cc1
active: [10] 7.7%
inactive: [1] 80.6% | [2] 93% | [3] 86.5% | [4] 94.5% | [5] 42.9% | [6] 78.8% | [7] 83.2% | [8] 78.4% | [9] 82.3%

O=C(Nc1cccc2[nH]c(C(F)(F)F)nc12)c1ccc(Br)cc1F
active: [1] 1.94% | [6] -14.9% | [7] -7.83%
inactive: [2] 36.4% | [3] 57% | [4] 45.3% | [5] 15.1% | [8] 16.7% | [9] 35.8% | [10] 26%

Cc1cc(Nc2nc(-c3cccnc3)nc3ccccc23)n[nH]1
active: [10] -10.2%
inactive: [1] 65.2% | [2] 43.9% | [3] 81.3% | [4] 64.1% | [5] 41.9% | [6] 55.3% | [7] 43.7% | [8] 19% | [9] 55%

COc1cc(NCCCCN=C(N)NC(N)=NC(C)C)c2ncccc2c1
active: [1] -31.5% | [7] -6.15% | [10] -18.5%
inactive: [2] 94.3% | [3] 33.6% | [4] 75.3% | [5] 74.4% | [6] 33.7% | [8] 98.9% | [9] 106%

O=C(Nc1nc(-c2ccccc2)cc(-c2ccc(Cl)cc2)n1)c1ccncc1
inactive: [1] 90.2% | [2] 93.3% | [3] 95.6% | [4] 97.6% | [5] 98.7% | [6] 89.5% | [7] 86.8% | [8] 90.5% | [9] 92.8% | [10] 103%

COc1cc(NCCCCN=C(N)N)c2ncccc2c1
inactive: [1] 13.9% | [2] 98.9% | [3] 73.5% | [4] 80.9% | [5] 104% | [6] 68.8% | [8] 86.8% | [9] 91.6% | [10] 82.6%
active: [7] -9.41%

O=C1/C(=C/c2ccccc2)CN(CCC(=O)N2C/C(=C\c3ccccc3)C(=O)/C(=C/c3ccccc3)C2)C/C1=C\c1ccccc1
inactive: [1] 85.4% | [2] 84.7% | [3] 90.4% | [4] 118% | [5] 84.7% | [6] 63.1% | [7] 53.9% | [8] 88.2% | [9] 73% | [10] 82.4%

CN(C)c1ccc(/C=C(\C#N)c2nc3ccccc3s2)cc1
inactive: [1] 102% | [2] 101% | [3] 86.8% | [4] 116% | [5] 103% | [6] 104% | [7] 92.7% | [8] 105% | [9] 96.8% | [10] 123%

O=C(NC(Cc1ccccc1)C(=O)CCl)OCc1ccccc1 (stereo not given)
active: [7] 6.56%
inactive: [1] 69.4% | [2] 54.4% | [3] 111% | [4] 87.1% | [5] 69.6% | [6] 73% | [8] 116% | [9] 79.8% | [10] 80.2%

CNCc1cccc2c1OCCOCCOCCN(C)S(=O)(=O)c1ccc(cc1)-c1cnc(N)c(n1)C(=O)N2
inactive: [1] 52.6% | [2] 45.6% | [3] 25.5% | [4] 79.8% | [5] 10.5% | [6] 127% | [8] 60.5% | [10] 29.8%
active: [7] 9.56% | [9] 9.16%

O=C(Cc1ccccc1)c1ccc(Cl)cc1
inactive: [1] 95.4% | [2] 99% | [3] 108% | [4] 100% | [5] 109% | [6] 104% | [7] 93.8% | [8] 69.3% | [9] 94.5% | [10] 125%

O=C1/C(=C\c2cn(C(=O)c3ccc(Cl)cc3)c3ccccc23)c2ccccc2N1c1c(Cl)cccc1Cl
inactive: [1] 97.2% | [2] 94.9% | [3] 112% | [4] 94.2% | [5] 111% | [6] 79.9% | [7] 90.9% | [8] 110% | [9] 90.7% | [10] 123%

CCCCN(CC)CCCCCCCCCCN1CCCc2cc(OC)ccc21
inactive: [1] 13.2% | [2] 103% | [3] 54.2% | [4] 106% | [5] 28.5% | [6] 31.8% | [7] 38.8% | [8] 91% | [9] 60.4% | [10] 83.4%

O=[N+]([O-])c1cccc(-c2nc3sccn3c2-c2ccnc(NCCCNS(=O)(=O)c3ccc(F)cc3)n2)c1
inactive: [3] 26.8% | [4] 12.5% | [5] 10.5% | [6] 46.2% | [9] 44.2%
active: [1] -7.3% | [2] -3.92% | [7] 0.116% | [8] 9.67% | [10] 4.52%

Nc1nc2c(c3ncccc13)C(c1cccc(Br)c1)Cc1ncccc1-2 (stereo not given)
inactive: [1] 39.5% | [2] 72% | [3] 41.6% | [4] 20.3% | [5] 10.6% | [6] 67.2% | [9] 21.3%
active: [7] -12.4% | [8] 9.92% | [10] -36.1%

COc1ccc(-c2c3c(nc4n[nH]c(-c5ccc(Cl)cc5)c24)-c2ccccc2C(=O)C3=O)cc1
inactive: [2] 42.3% | [3] 84% | [4] 29.1% | [8] 35.9% | [10] 70.6%
active: [1] -53% | [5] -12.9% | [6] 9.32% | [7] -59.7% | [9] 7.58%

COc1nc2c(cc1S(=O)(=O)c1ccccc1)CCc1c-2cnn1Cc1ccccc1
inactive: [1] 54.1% | [2] 65.9% | [3] 60.1% | [4] 56.2% | [5] 54% | [7] 43.2% | [8] 57.9% | [9] 52.3% | [10] 60.9%
active: [6] 3.62%

COc1ccc2nc3cc(Cl)ccc3c(N3CCN(c4nccc(Nc5ccccc5)n4)CC3)c2c1
active: [7] 7.15%
inactive: [1] 69.8% | [2] 95.4% | [3] 88.3% | [4] 79.2% | [5] 67.4% | [6] 67% | [8] 65.1% | [9] 59.1% | [10] 89.8%

Cc1ccc(C2CC3c4ccccc4C2C2CCCCN32)cc1 (stereo not given)
inactive: [1] 93.6% | [2] 95.9% | [3] 84.1% | [4] 98.6% | [5] 104% | [6] 85.4% | [7] 72.6% | [8] 89.9% | [9] 92.7% | [10] 74%

COc1c(Cl)cc(Cl)cc1Cl
inactive: [1] 108% | [2] 110% | [3] 129% | [4] 97.5% | [5] 97.8% | [6] 116% | [7] 103% | [8] 116% | [9] 112% | [10] 116%

COc1cc(NC(N)=NCC(C)(C)COc2ccc(C(F)(F)F)cc2)cnc1C#N
inactive: [1] 64.9% | [2] 68.7% | [3] 53.1% | [4] 68.5% | [5] 58% | [7] 57.6% | [8] 72.5% | [9] 61.4% | [10] 59.9%
active: [6] -9.25%

Oc1cccc(Nc2nccc(-c3ccc4ccccc4c3)n2)c1
inactive: [1] 33.2% | [2] 70.8% | [3] 46% | [4] 27.2% | [5] 16.1% | [6] 63.5% | [7] 15.6% | [8] 30.7% | [9] 30.1% | [10] 84.7%

Cc1sc2nc3[nH]/c(=C\c4ccc(Cl)cc4)c(=O)n3c(=O)c2c1C
inactive: [1] 103% | [2] 100% | [3] 103% | [4] 110% | [5] 104% | [6] 92.7% | [7] 88.1% | [8] 94.1% | [9] 95.1% | [10] 112%

COc1ccc2nc3cc(Cl)ccc3c(NCCNCC(O)CO)c2c1 (stereo not given)
inactive: [1] 23.6% | [2] 43.1% | [3] 20.6% | [4] 31.5% | [6] 13.1% | [8] 14.6% | [9] 29.3%
active: [5] 0.301% | [7] 3.19% | [10] 0.893%

COc1ccc(Cl)cc1Nc1nc(C(F)(F)F)ccc1C(=O)N/N=C/c1cccnc1
inactive: [1] 41.5% | [2] 51.9% | [3] 59% | [4] 54% | [5] 33.6% | [6] 56.8% | [7] 29.3% | [8] 58.7% | [9] 18.7% | [10] 44.5%

C/C(Cc1ccc(Cl)cc1)=C(\c1ccc(OCCN2CCCCCC2)cc1)c1ccc(OC(=O)C2CCCCC2)cc1
inactive: [1] 74.8% | [2] 79.2% | [3] 70.5% | [4] 81.5% | [5] 34.7% | [6] 29.1% | [7] 64.8% | [8] 66.5% | [9] 70%
active: [10] -21.8%

Cc1ccc(S(=O)(=O)n2cc(-c3csc(-c4cn(C)c5ncccc45)n3)c3ccccc32)cc1
inactive: [1] 68.1% | [2] 77.6% | [3] 79.5% | [4] 51.8% | [5] 30.3% | [6] 35.8% | [7] 45.6% | [8] 41.5% | [9] 77.9% | [10] 43.6%
